Test results as given in PubChem BioAssay (NCATS).
Where “and” joins values, the source holds several entries; their conditions need not be identical. Identical values can stand only once. Results filed as inconclusive are left out. Calls of active or inactive are those of the source. Unless noted, calls follow the shape of the full dose curve.

Columns and labels:
[1] = AP1 Signaling Pathway (AID 357; active = well fitted curve in either direction with a large enough effect, not every such curve was filed as active;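 also: ME-180 reporter cells stimulated with EGF at its EC50 level; % is scaled to controls: 0 for no effect and ±100 for the full control effect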)
Summary of the method: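 A ratiometric CCF4 readout (405 nm excitation; 460 and 530 nm emission) quantified AP-1-driven beta-lactamase in ME-180 cells after 5 h with compound and EC50 EGF; AC50 values were derived for activators and inhibitors.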

[2] = NFAT Signaling Pathway (AID 444; active = well fitted curve in either direction with a large enough effect, not every such curve was filed as active;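 also: carbachol stimulus at about its EC50 of 1 µM final; % is scaled to controls: 0 for no effect and ±100 for the full control effect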); conditions: Jurkat NFAT-bla M1, carbachol, beta-lactamase ratio, 5 h; at 17.2 µM (top of the series)
Summary of the method: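 Read-out: CCF4 FRET ratio (460 nm/530 nm) after 1 h RT dye loading, used for %activity and AC50 from titration series. Cells: Jurkat NFAT-β-lactamase/M1 line, treated with compound plus 1 uM carbachol for 5 h, 37 °C.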

[3] = Stat Signaling Pathway (AID 446; active = well fitted curve in either direction with a large enough effect, not every such curve was filed as active;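 also: ME-180 cervical cancer cells given 40 pM IL-6 alongside compound; SIE-controlled beta-lactamase reporter measured as 460/530 nm FRET emission ratio; % is scaled to controls: 0 for no effect and ±100 for the full control effect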)
Summary of the method: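 IL-6/STAT signaling read in ME-180 cells via an SIE beta-lactamase reporter. Stimulus was 40 pM IL-6 (its AC50) for 5 hrs, so both activation and inhibition register.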

[4] = Cell Viability - BJ (AID 421); conditions: BJ fibroblast viability, qHTS;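 also: potency is read from the fitted curve at half-maximal effect; cells exposed to compound for 40 hours at 37 °C before readout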
Summary of the method: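 Quantitative HTS: ATP depletion in BJ cells after 40 hr compound exposure in complete culture medium, detected with CellTiter-Glo; AC50 from standard Hill fits.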

[5] = Cell Viability - Hek293 (AID 427;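 active = compounds whose dose-response curve shows a full or clear partial loss of cell viability, called from curve shape rather than a numeric limit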;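 also: potency is read from the fitted curve at half-maximal effect; cells exposed to compound for 40 hours at 37 °C before reading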); conditions: qHTS
Summary of the method: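 AC50 values derive from Hill-modelled concentration-response of ATP-based luminescence, normalized between DMSO-only and 100 uM tamoxifen controls. Cells were exposed in complete culture medium for 40 hr at 37 °C before detection.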

[6] = Cell Viability - HepG2 (AID 433); conditions: qHTS;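 also: potency is read from the fitted curve at half-maximal effect; cells exposed to compound for 40 hours; potency for ATP loss meaning cytotoxicity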
Summary of the method: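 Cytotoxicity read as ATP loss (CellTiter-Glo luminescence) after 40 hr compound exposure of HepG2, 1500 cells/well, 37 °C. AC50 by Hill equation; 0% set by DMSO, 100% inhibition by 100 uM tamoxifen.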

[7] = Cell Viability - MRC5 (AID 434); conditions: MRC5 lung fibroblast viability, qHTS;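 also: potency is read from the fitted curve at half-maximal effect; cells exposed to compound for 40 hours at 37 °C; potency reflects cytotoxicity seen as loss of intracellular ATP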
Summary of the method: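 qHTS cytotoxicity in human lung fibroblast MRC5 cells; 40 hr treatment, 37 °C; cellular ATP by luciferase luminescence; DMSO = 0%, 100 uM tamoxifen = 100% inhibition; Hill-fit AC50.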

[8] = Cell Viability - SK-N-SH (AID 435); conditions: SK-N-SH neuroblastoma cell viability qHTS; also: potency is read from the fitted curve at half-maximal effect
Summary of the method: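 qHTS cytotoxicity: CellTiter-Glo ATP luminescence after 40 h compound exposure of human neuroblastoma SK-N-SH cells at 37 °C. AC50 derived by Hill-equation fitting, with DMSO as basal and 100 uM tamoxifen as full inhibition.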

CC1(C)S[C@@H]2[C@H](NC(=O)Cc3ccccc3)C(=O)N2[C@H]1C(=O)O
inactive: outcome [1] | activity change, negative = inhibition [2] -9.19% and 5.43% | outcome [3]

CCCCCCCC(=O)O
inactive: Potency [4] > 92 µM | Potency [5] > 92 µM | Potency [6] > 92 µM | Potency [7] > 92 µM | Potency [8] > 92 µM

O=S(=O)(O)O
inactive: Potency [4] > 92 µM | Potency [5] > 92 µM | Potency [6] > 92 µM | Potency [7] > 92 µM | Potency [8] > 92 µM

CN1Cc2c(N)cccc2C(c2ccccc2)C1 (configuration not stated)
inactive: outcome [1]

CCOC(C)=O
inactive: Potency [4] > 92 µM | Potency [5] > 92 µM | Potency [6] > 92 µM | Potency [7] > 92 µM | Potency [8] > 92 µM

Cc1onc(-c2ccccc2)c1C(=O)N[C@@H]1C(=O)N2[C@@H]1SC(C)(C)[C@@H]2C(=O)O
inactive: outcome [1] | activity change, negative = inhibition [2] 24.2% | outcome [3]
